Results from ChEMBL document CHEMBL3988442, “University of Dundee, Small-Polar-MMV Screening Library” (2021).

Assays:
[1] = biological target: T1, Aspartate--tRNA(Asp/Asn) ligase (Mycobacterium tuberculosis (strain ATCC 25618 / H37Rv)) (UniProt P9WFW3); assay: Assay for Asp RNA synthetase-1 from Mycobacterium tuberculosis; format: functional; design: scale not given: direction of the effect not stated beside the values; details: 30 µM; also: in the data most compounds retested in dose-response had high values
T1 sequence (whole entry): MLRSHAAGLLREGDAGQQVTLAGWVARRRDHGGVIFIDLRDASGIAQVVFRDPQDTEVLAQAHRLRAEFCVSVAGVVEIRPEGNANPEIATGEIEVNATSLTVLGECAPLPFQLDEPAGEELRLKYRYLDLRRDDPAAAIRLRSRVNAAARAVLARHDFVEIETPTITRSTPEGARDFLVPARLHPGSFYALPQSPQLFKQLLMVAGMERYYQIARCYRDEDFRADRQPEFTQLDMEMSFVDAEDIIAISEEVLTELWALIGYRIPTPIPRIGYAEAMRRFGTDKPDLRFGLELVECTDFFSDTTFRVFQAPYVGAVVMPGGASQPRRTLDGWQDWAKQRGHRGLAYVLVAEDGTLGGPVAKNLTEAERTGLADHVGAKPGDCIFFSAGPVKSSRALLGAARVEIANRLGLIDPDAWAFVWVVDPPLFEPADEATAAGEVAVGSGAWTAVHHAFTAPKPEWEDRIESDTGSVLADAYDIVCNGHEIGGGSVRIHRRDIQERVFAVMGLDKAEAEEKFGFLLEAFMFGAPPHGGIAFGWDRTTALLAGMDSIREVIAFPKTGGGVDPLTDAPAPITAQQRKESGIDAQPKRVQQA

[2] = biological target: Shiga toxin 2 (Escherichia coli O157:H7) (UniProt P09385+P09386); assay: E. coli 0.157:H7 Shiga Toxin SOP - stx2 screening assay; format: functional; design: scale not given: direction of the effect not stated beside the values; details: 30 µM

Compound	Percent Effect [1] [%]	Percent Effect [2] [%]
CN1CCc2cc(C(CNS(=O)(=O)c3cccs3)N3CCCC3)ccc21 (stereo unspecified)	-0.102	-6.23
COc1ncccc1NC(=O)C1CCN(S(C)(=O)=O)CC1	-1.61	-91.6
Cc1ccc(CN2CCc3ncnc(C4CCOC4)c3CC2)s1 (stereo unspecified)	1.05	-15.3
COCCC(=O)N1CCN(CCN(C)C)c2ncccc2C1	4.55	-25.6
Cn1ccnc1C(NCc1csc(Br)c1)c1ccccc1 (stereo unspecified)	-0.175	-3.96
CCc1noc(C(C)N(C)CC(=O)Nc2ccc(C)cc2)n1 (stereo unspecified)	1.52	-3.18
Cc1cc(C)cc(NC(=O)CN2CCCC(n3cncn3)C2)c1 (stereo unspecified)	-0.903	12.2
O=C(NCCN1CCC(c2cccs2)CC1)Nc1cccs1	-7.93	-125
CCc1ccc(NC(=O)c2cnc(N3CCN(C)CC3)nc2C)cc1	-0.248	-28
CCc1noc(CNc2cc(F)ccc2OCC2CCCO2)n1 (stereo unspecified)	0.569	-4.24
O=C(NCc1cnc2n1CCN(Cc1ccsc1)CC2)C1CCC1	3.57	4.16
CNc1nc(C2CCCN2C(C)=O)nc2c1CCN(CC1CC1)C2 (stereo unspecified)	1.43	-7.13
O=C(NCCn1ccnc1)NCC(c1ccco1)N1CCCCC1 (stereo unspecified)	1.79	22.2
Cc1ccc(CN2CCc3ncc(CNS(C)(=O)=O)n3CC2)o1	1	-24.4
CCCn1nc2c(cc1=O)CN(CCS(C)(=O)=O)CC2	5.96	0.931
COc1cc(CCC(C)O)c(OC)c2c1OCO2 (stereo unspecified)	-0.435	-10.2
O=C1CCC2(CCCN(c3ncc(F)cn3)CC2)N1CC1CC1 (stereo unspecified)	-1.91	-3.81
Cc1ncc(-c2ccnc(N3CCCCC3)n2)c(=O)[nH]1	-2.84	-19.6
Cc1cc(CN(C)C(=O)C2CCS(=O)(=O)C2)no1 (stereo unspecified)	-3.37	-1.66
COc1ncccc1CN1CCn2c(Cn3cncn3)cnc2C1	-2.81	-13.9
CN(Cc1ccsc1)C(=O)CN1CCCC1Cn1cccn1 (stereo unspecified)	2.25	-9.42
CC(CNC(=O)Nc1cn[nH]c1)N1CCc2ccccc2C1 (stereo unspecified)	-0.721	21.5
CC(C)(C)C(=O)N1CCC(c2nc(O)cc(-c3ccccn3)n2)CC1	5.88	-6.29
COCCn1cc2c(n1)C(CNCc1ccco1)OCC2 (stereo unspecified)	3	-35.6

Compound	Percent Effect [1] [%]	Percent Effect [2] [%]
OC1CCN(Cc2c(C3CCCNC3)[nH]c3ncccc23)CC1 (stereo unspecified)	7.49	-0.778
CCCNC(=O)C(C)n1cc(Br)cn1 (stereo unspecified)	5.47	-46.7
Cc1c(C(=O)NCC2CCCO2)nnn1-c1cccc2c1CCN(C)C2 (stereo unspecified)	3.06	-26.5
CC(C)NC(=O)COc1nc(C(C)(C)C)no1	0.301	2.21
Cc1nn(C)c2cnn(CC(=O)NCCc3ccccc3)c12	-1.83	-33.3
CCOCCCNC(=O)c1nn(CC)cc1Cl	-5.87	-47.7
O=C1NC(c2ccccc2)=N[C@@]12CC[C@@H]1CN(Cc3ccccc3)C[C@@H]12	0.728	-14.6
O=C(Cn1cc(I)cn1)Nc1cccnc1	1.95	-36.6
CC(C(=O)NCCOc1cccc(Cl)c1)n1cncn1 (stereo unspecified)	4.65	-10.9
Cc1nc(C)n(CC2CN(CCCOc3ccccc3C)CCO2)n1 (stereo unspecified)	1.31	4.82
CCC1c2ccsc2CCN1C(=O)NCc1cc[nH]n1 (stereo unspecified)	-1.83	-35
CSc1ccc(C(CNC(=O)C2CC2)N2CCc3sccc3C2)cc1 (stereo unspecified)	-0.15	11.2
CCNc1cc2c(nn1)CCN(C(=O)c1ccnc(N(C)C)c1)C2	0.611	3.23
CCS(=O)(=O)N(C)C(=O)c1cc(C)n(-c2cccc(OC)c2)c1C	-6.83	-4.96
CCOC(=O)CN1CCC(C(=O)c2cc(F)ccc2F)CC1	-0.233	-13.5
c1cnnc(N2CCCC(NCc3cn4ccccc4n3)C2)c1 (stereo unspecified)	2.13	-114
CC(C(=O)N1CCCN(c2ccc(C#N)cc2)CC1)n1ccnc1 (stereo unspecified)	-2.92	4.39
Cc1cnn(CC2CCCN2C(=O)CCc2ccsc2)c1 (stereo unspecified)	-3.37	14.6
Cc1nc(-c2ccsc2)ccc1C(=O)NCCN1CCOCC1	-2.94	-4.33
O=C1NCC[C@]12CN(Cc1ccoc1)C[C@H]2c1ccccc1	1.06	-14.1
Cn1cc(C2COC3(CCN(C(=O)c4ccc(F)cc4)CC3)C2)cn1 (stereo unspecified)	0.474	4.34
Cc1ccc(C)c(NC(=O)c2n[nH]c(-n3cnnc3)n2)c1	-4.33	-11.6
CCC1CN(CCNC(C)=O)CCN1CCOC (stereo unspecified)	15	16.5
CC(OCC(F)(F)F)C(=O)NCc1ccc(-n2cncn2)nc1 (stereo unspecified)	-3.63	-8.85
